# Data from the supplement of paper PMC3334620.
# Over roughly 33,000 sequences, “E-score (-0.5 to 0.5)” has its median near -0.016; the highest 2% begin near 0.31. What follows is part of a selection rich in the highest values, with near analogues and random picks from the rest.
# Molecular target: Cst6 (UniProt P40535)
# Assay: PBM E-score (8-mer binding enrichment) (E-score (-0.5 to 0.5)); higher = stronger / more preferred TF binding
# Conditions: protein concentration: 200 nM; construct: GST-DNA-binding domain
# Method in brief: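 Universal all-10-mer Agilent arrays, fresh or stripped once, were converted to double-stranded form by primer extension. GST-tagged yeast transcription factors from PURExpress in vitro transcription/translation, full-length or DNA-binding domain only, were applied at about 100-200 nM and detected with fluorescent anti-GST. After masliner normalisation, the Universal PBM Analysis Suite scored each ungapped eight-base word together with its reverse complement by E-score.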
# Sequence of UniProt P40535 (P40535 whole entry): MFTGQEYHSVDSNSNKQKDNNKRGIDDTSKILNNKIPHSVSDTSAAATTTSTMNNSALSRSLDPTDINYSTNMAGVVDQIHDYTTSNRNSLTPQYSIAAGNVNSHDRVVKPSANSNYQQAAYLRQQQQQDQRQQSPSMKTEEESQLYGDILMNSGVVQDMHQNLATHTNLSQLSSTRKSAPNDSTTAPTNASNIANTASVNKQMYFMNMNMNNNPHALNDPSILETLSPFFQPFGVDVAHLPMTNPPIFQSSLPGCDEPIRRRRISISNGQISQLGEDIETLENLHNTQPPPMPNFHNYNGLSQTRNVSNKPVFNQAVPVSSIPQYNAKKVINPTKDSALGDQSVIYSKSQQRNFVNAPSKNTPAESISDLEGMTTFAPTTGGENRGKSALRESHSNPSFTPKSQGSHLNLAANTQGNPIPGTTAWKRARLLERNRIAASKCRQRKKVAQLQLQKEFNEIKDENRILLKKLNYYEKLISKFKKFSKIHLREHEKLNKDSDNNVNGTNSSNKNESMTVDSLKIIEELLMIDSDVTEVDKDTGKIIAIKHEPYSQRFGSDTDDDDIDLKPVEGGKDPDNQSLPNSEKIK
row,Sequence,PBM E-score
1,GGGTGTAC,-0.185
2,CCACGGCG,0.309
3,ACAAAGAA,0.247
4,CAACACGG,0.0445
5,TATATACA,0.161
6,AGGAGACA,-0.0509
7,CTCAGGCC,-0.258
8,CCTGTGGC,-0.117
9,GGTCACAA,-0.0375
10,ACGGTCTG,-0.189
11,GAAGTGGA,-0.16
12,CCGTAACC,-0.0836
13,CCCGGTGC,-0.264
14,CACGCTAC,-0.134
15,AAGTCATG,0.185
16,AATATGAG,0.132
17,ATGATATA,0.31
18,AGGGCACC,-0.282
19,CGTGACTC,-0.1
20,CTCATTTA,0.141
21,CAGATTGC,-0.0228
22,AATGCGGC,0.266
23,ATATGACA,0.304

row,Sequence,PBM E-score
1,ATATGTCA,0.404
2,ACGTCATG,0.495
3,CTACGTCC,-0.0878
4,CTTACATC,0.365
5,GATCATCC,-0.0712
6,GTCAAGCA,-0.29
7,GTCATCAC,0.409
8,AAGGCGCT,0.118
9,CATCTGAA,0.037
10,CCATAGCG,-0.0739
11,ATCCATGG,-0.138
12,TAGTGATA,0.088
13,ACGCCGCC,0.124
14,AATCACCA,0.169
15,ACGGATTC,0.0332
16,ATGTCACC,0.465
17,ACTACCGC,-0.0306
18,ATGCCGTC,0.323
19,GGCGTCAA,0.263
20,CCGGCGCA,-0.107
21,GAGTTTGC,-0.0936
22,TATAGTAA,0.161
23,GAAGAACA,0.131

row,Sequence,PBM E-score
1,AACTGCCT,0.129
2,ACGCCACG,0.0785
3,CGTATGAA,0.319
4,ATTGATTA,0.308
5,TGACGCCA,0.466
6,CGCCGCGA,0.241
7,ATGAGGTG,0.174
8,CATTATCA,0.137
9,AGAGTACC,-0.135
10,CATCATCG,0.333
11,ACCTTTGC,-0.095
12,ACGTAAGA,0.448
13,AGCCGTGC,0.24
14,ATCTGGAA,0.184
15,GACGTTAA,0.32
16,AATTGCCC,-0.055
17,AATTATTC,0.219
18,AGGGCTTG,-0.0617
19,ATGTGACA,0.151
20,CACGGCAA,0.302
21,TACGTCAA,0.484
22,ATGGATAC,-0.0649
23,ATACGTCA,0.494

row,Sequence,PBM E-score
1,CCGGACGC,8e-05
2,AACCTAAT,-0.0438
3,CCGTCCCC,-0.289
4,CAATATTG,0.306
5,AGGATGTG,-0.232
6,GACTCGCC,-0.223
7,CGATGCAA,-0.0639
8,CGGCTGGC,-0.28
9,ACCGACGA,-0.0237
10,AATTAATG,0.174
11,GACGTCGA,0.292
12,CTGACGCC,0.119
13,ATTTGACA,0.173
14,CCTCATAA,0.199
15,TGCTAGCA,0.0927
16,CACGTATA,0.167
17,GCACCTGC,-0.114
18,CTAGACTC,-0.329
19,ACTACGTC,0.157
20,GACGTTAC,0.315
21,GTTACGCA,0.266
22,ATGACGAG,0.398
23,AAAAATTC,0.186

row,Sequence,PBM E-score
1,AGAACGGG,-0.0993
2,TGACGGCA,0.371
3,ACGCAATG,0.24
4,TGCGCCAA,-0.0304
5,AATAATTG,0.121
6,AAGAGTGT,0.0413
7,CAATGCCA,-0.0721
8,CTACTTAC,0.127
9,TCCACCAA,-0.117
10,GTGACACA,0.322
11,GGGAAAGA,-0.0768
12,ATAATAAT,0.238
13,ATTATGAC,0.394
14,AAGTCAGT,0.0407
15,GCACTGTA,-0.00858
16,ACTATCCG,0.0433
17,CAGCGTGA,0.0151
18,CGAACCCG,-0.251
19,AGACAAGG,-0.181
20,CTAATATA,0.302
21,CTAATGAC,0.252
22,ATCTAGGA,-0.0727
